The sample as a whole holds a higher share of hits than the screen did.
TTR transcr act = TTR transcription activators in neuroblastoma reporter cells, primary screen, cell-based, luminescence, SH-SY5Y, TTR promoter Gaussia luciferase; 100% = recombinant luciferase protein wells; activation, % at 16.7 µM; 92,000 tested, 1.3% active;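 active = activation above the mean of all tested compounds plus 3 SD, cut at about 9.5% in these data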;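 also: cells exposed to compounds for one day before reading; 0% = median of all test compound wells on the plate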
TTR inh HuH7 = TTR promoter reporter inhibitors in hepatoma cells, counter-screen for TTR transcription activator project, cell-based, luminescence, HuH7 hepatoma | 1,100 tested, 4% active | inhibition, % at 16.7 µM | shares compounds with TTR transcr act | HuH7 TTR promoter-Gaussia luciferase reporter;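 active = average inhibition above the solvent-only control wells' mean plus 3 SD, cut at about 15% in these data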;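 also: 0% = cells with DMSO only and 100% = cells with inhibitor control FD; inhibitors lower well luminescence so higher value means more inhibition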
TTR act confirm = TTR transcription activators, retest, confirmation, cell-based, luminescence, SH-SY5Y, triplicate. shares compounds with TTR transcr act. SHSY5Y TTR promoter Gaussia luciferase; 100% = purified Lucia enzyme wells, no cells. activation, % at 16.7 µM. 1,100 tested, under 10 active;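 active = mean activation above a set limit taken from the earlier primary screen, cut at about 11% in these data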;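 also: 0% = DMSO-treated cells and 100% = recombinant Lucia luciferase without cells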
Numbers without * were called inactive.

Screening CN(C)CC#Cc1cncc(C(=O)NNC(=O)Nc2ccc(Cl)cc2)c1 returned TTR transcr act 10*, TTR inh HuH7 -14 and TTR act confirm 2.
COc1cc(-c2cc(C(=O)NN3CCN(C)CC3)c3ccccc3n2)cc(OC)c1OC was read as TTR transcr act 36*, TTR inh HuH7 -11 and TTR act confirm 3.
`O=C(N/N=C/C=C\c1ccco1)c1ccccn1` gave TTR transcr act -1.
For CCCC(=O)OCC(=O)Nc1ccccc1C#N the results were TTR transcr act 2.
For CCOc1ccccc1NC(=O)c1ccc2c(c1)C(=O)N(CC)C2=O the results were TTR transcr act 0.
O=C(O)CCN1C(=O)/C(=C/c2cccc(OCc3ccc(F)cc3)c2)SC1=S was read as TTR transcr act -1.
`CC(=O)c1cccc(N(CC(=O)Nc2ccc(S(=O)(=O)N3CCCC3)cc2)S(C)(=O)=O)c1` gave TTR transcr act -1.
Screening CCOC(=O)[C@H]1[C@H]2COc3ccc(C)cc3[C@@H]2N2C(=O)c3cc(OC)c(OC)cc3NC(=O)[C@@]12C returned TTR transcr act 1.
`COC(C(=O)Nc1ccccc1F)c1ccccc1` (configuration not stated) gave TTR transcr act 15*, TTR inh HuH7 -7 and TTR act confirm 0.
For O=C(NCc1cccs1)NC1CCCCC1 the results were TTR transcr act 1.
CC1(c2ccccc2)NC(=O)N(CC(=O)Nc2ccc3c(c2)OCO3)C1=O (configuration not stated) was read as TTR transcr act -1.
For O=C(Cn1ccccc1=O)c1cccs1 the results were TTR transcr act 17*, TTR inh HuH7 -12 and TTR act confirm -1.
`O=C(CN1CCN(Cc2ccc(Cl)cc2)CC1)N/N=C/c1ccccc1F` gave TTR transcr act -1.
O=C(CN1C(=O)c2ccccc2S1(=O)=O)NCc1ccccc1 was read as TTR transcr act 1.
For O=C(NCc1ccc(F)cc1)c1cc(S(=O)(=O)N2CCCCC2)c[nH]1 the results were TTR transcr act -2.
`O=C(CCS(=O)(=O)c1ccc(Br)cc1)N1CCN(Cc2ccccc2)CC1` gave TTR transcr act -1.
For CC(C)(C)OC(=O)NC(Cc1ccccc1)C1CC(C#N)C(=O)O1 (configuration not stated) the results were TTR transcr act 1.
`CCc1nc2ccccc2nc1N1CCN(S(=O)(=O)c2ccccc2)CC1` gave TTR transcr act -1.
Screening O=C(NCc1ccco1)O[C@@H]1CC[C@@]23CCCN2C(=O)CCC[C@H]3C1 returned TTR transcr act 0.
Screening O=C(NCCN1CCOCC1)c1cc(-c2ccc(F)cc2)on1 returned TTR transcr act 4.
For C[C@H]1CN([C@@H](C)CO)S(=O)(=O)c2ccc(Br)cc2O[C@H]1CN(C)C(=O)CN(C)C the results were TTR transcr act -1.
For c1ccc(CCNc2ccc3nncn3n2)cc1 the results were TTR transcr act 5.
For CCSc1nnc([C@@H]2CCCN2C(=O)OC(C)(C)C)o1 the results were TTR transcr act 1.
`O=C(Nc1c(C(=O)N2CCCCC2)cnn1-c1ccccc1)c1ccccc1` gave TTR transcr act 5.
For CCOC(=O)C1CCN(C(=O)CN(c2ccc(Cl)c(C(F)(F)F)c2)S(C)(=O)=O)CC1 the results were TTR transcr act -3.
Screening Cc1nc2ccccc2n1CC(=O)c1ccc(O)c(O)c1 returned TTR transcr act 0.
For COCC(C)N1CCC(Oc2ccc(C(=O)N3CCCC3)cc2)CC1 (configuration not stated) the results were TTR transcr act -1.
`O=C(C(c1ccccc1)C(O)c1ccccc1)N1CCOCC1` (configuration not stated) gave TTR transcr act -1.
`Cc1ccccc1C(=O)NC1CCCCN(Cc2ccc(Cl)cc2)C1=O` (configuration not stated) gave TTR transcr act 1.
COc1ccc(S(=O)(=O)NC(N)=NCCc2ccc(OC)c(OC)c2)cc1C was read as TTR transcr act 12*, TTR inh HuH7 -11 and TTR act confirm 1.
For Cn1cnnc1SCC(=O)Nc1ccc(Cl)cc1 the results were TTR transcr act 13*, TTR inh HuH7 -11 and TTR act confirm 0.
For CC1(C)CC(=O)C=C(c2cccc(O)c2)C1 the results were TTR transcr act 1.
`CCOc1ccc(OCC)c(NC(=O)C2CCCN(S(=O)(=O)c3ccc(C)cc3)C2)c1` (configuration not stated) gave TTR transcr act 2.
Screening O=C(Cn1cc(S(=O)(=O)Cc2cccc([N+](=O)[O-])c2)c2ccccc21)N1CCOCC1 returned TTR transcr act 0.
For COc1ccc(Oc2nc(-c3ccccc3)ncc2S(=O)(=O)c2ccccc2)cc1 the results were TTR transcr act 6.
Screening CC(=O)c1cnc2nc(C)nn2c1C returned TTR transcr act 1.
For CC(C)n1c(O)c(N=NC(=O)CNC(=O)CCc2ccccc2)c2ccccc21 the results were TTR transcr act 2.
`C[C@H](CO)N1C[C@H](C)[C@@H](CN(C)C(=O)Nc2ccccc2)Oc2ccc(NC(=O)Cn3cnnn3)cc2C1=O` gave TTR transcr act 0.
CCc1nccn1CC(=O)c1ccc(O)c(O)c1 was read as TTR transcr act 0.
Screening O=C1CCC[C@H]2[C@@H](Cc3ccccc3)[C@@H](O)CC[C@]23CCCN13 returned TTR transcr act -2.
For Cc1ccc(S(=O)(=O)Nc2ccc3c(c2)OCCO3)cc1C the results were TTR transcr act 6.
`O=C(Nc1ccc2nc3n(c(=O)c2c1)CCCC3)c1cncc(Br)c1` gave TTR transcr act -2.
`CC(C)CC(c1nnnn1Cc1ccccc1)N1CCC(C(N)=O)CC1` (configuration not stated) gave TTR transcr act 18*.
Screening COc1ccc(-c2c(C(=O)c3ccccc3)[nH]c(N)c2C(=O)c2c[nH]c3ccccc23)cc1OC returned TTR transcr act 1.
`CCCCNC(=O)C[C@H]1C[C@@]2(C(=O)OC)C(=C[C@H](COCc3ccccc3)O[C@@H]2C)N(Cc2ccccc2)C1=O` gave TTR transcr act 0.
Screening O=C(NC1CCCCC1)C12CC3CC(C1)CC(n1cncn1)(C3)C2 returned TTR transcr act 13*, TTR inh HuH7 -5 and TTR act confirm 0.
`COc1ccc(C(=O)Nc2cccc([N+](=O)[O-])c2)cc1Br` gave TTR transcr act 15*, TTR inh HuH7 8 and TTR act confirm -1.
For CC(C)Cc1cc(C(=O)NCCCN2CCOCC2)no1 the results were TTR transcr act 11*, TTR inh HuH7 2 and TTR act confirm -1.
`CO[C@H]([C@H](C)/C=C/N(C)C=O)[C@@H](C)C(=O)CC[C@H](C)[C@H](O)[C@H](C)[C@H]1OC(=O)/C=C/C(C)=C/C[C@H](O)C[C@@H]2C=CC[C@@H](C[C@H](OC)[C@@H](CO)[C@@H](OC)C[C@@H](OC)[C@@H]1C)O2` gave TTR transcr act 1.
COc1cc2c(cc1NC(=O)Nc1cccc(C)c1)oc1ccccc12 was read as TTR transcr act 1.

Assay outcomes (PubChem)
